Assay outcomes from PubChem.
Ub-GFP proteasome: inhibits proteasome, raising ubiquitin-GFP reporter fluorescence. Potency, µM (series often up to 45.9 µM), for inactives: at the highest dose activation (GFP accumulation), hits mostly activators. Ubiquitin-GFP reporter cells, proteasome inhibition, GFP fluorescence; response scale: untreated = 0%, 10 µM MG-132 = 100%. 67,000 tested, under 10 active. AID 526; active means well fitted activation curve with a large enough effect, not every such curve was filed as active; inconclusive means small, poorly fitted or top-dose-only effect, or another doubt; inactive means no such curve, though single readings can be large or run the other way
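U2OS Ub(G76V)-GFP reporter; O/N plating, 0.5% FBS; cpd 46 uM–2.9 nM, 4 h, 37 °C; GFP+ cell count, 488/515 nm; norm. to basal vs 10 uM MG-132; CRC fit.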
GBA activity: alters purified human glucocerebrosidase activity; purified enzyme, resorufin glucoside fluorescence (screen aimed at inhibitors), 20 min; Potency, µM; actives 1.1% (n = 48,000); AID 360; in the data active means potency below about 15 µM; inconclusive means mostly about 16 µM to 33 µM;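 further: the screen sought inhibitors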
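Compounds titrated against 0.2 nM normal enzyme, 30 uM resorufin beta-D-glucopyranoside substrate, citrate/phosphate buffer with taurocholate and tween-20, pH 5.9. Reaction ran 20 min at room temperature; fluorescence (Ex 548/Em 600) gave AC50.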
TSHR agonist: agonists of human thyroid stimulating hormone receptor | HEK293-CNG-TSHR cells (CNG channel as cAMP sensor), membrane potential dye, cAMP | AID 926 | actives 0.48% (n = 73,000) | Potency, µM (series often up to 57.1 µM), for inactives: at the highest dose activation, most hits filed as activators | P16473; active means well fitted activation curve with a large enough effect in the main read-out, with a control signal flat, not every such curve was filed as active; inconclusive means small, poorly fitted or top-dose-only effect, or a change in a side signal; inactive means no such curve, though single readings can be large or run the other way; % of control where 0% means no effect;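 further: the control signal comes from parental cells without the receptor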
Target sequence (P16473 whole entry, looked up): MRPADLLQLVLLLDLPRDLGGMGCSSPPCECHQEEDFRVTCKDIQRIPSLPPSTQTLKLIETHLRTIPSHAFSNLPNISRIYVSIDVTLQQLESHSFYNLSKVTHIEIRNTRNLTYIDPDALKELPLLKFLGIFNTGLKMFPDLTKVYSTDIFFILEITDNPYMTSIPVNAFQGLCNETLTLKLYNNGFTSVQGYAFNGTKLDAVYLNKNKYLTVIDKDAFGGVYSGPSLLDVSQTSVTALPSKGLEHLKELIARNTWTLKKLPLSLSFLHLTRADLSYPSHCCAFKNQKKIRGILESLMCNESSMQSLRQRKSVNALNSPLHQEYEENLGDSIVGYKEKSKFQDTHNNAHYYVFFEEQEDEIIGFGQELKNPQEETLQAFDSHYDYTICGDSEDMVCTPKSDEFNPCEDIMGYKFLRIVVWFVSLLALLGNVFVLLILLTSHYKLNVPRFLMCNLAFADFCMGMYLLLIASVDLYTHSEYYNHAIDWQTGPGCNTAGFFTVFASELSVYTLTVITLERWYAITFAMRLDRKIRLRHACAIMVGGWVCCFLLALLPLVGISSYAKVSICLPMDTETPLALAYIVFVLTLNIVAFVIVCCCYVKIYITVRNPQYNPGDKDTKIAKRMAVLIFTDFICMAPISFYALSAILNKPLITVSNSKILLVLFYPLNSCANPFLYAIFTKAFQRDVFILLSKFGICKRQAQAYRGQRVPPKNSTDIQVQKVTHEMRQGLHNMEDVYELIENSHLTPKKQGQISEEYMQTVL
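HEK 293 cells stably expressing TSHR and a modified CNG channel, with CNG-only parental cells as counterscreen, were preloaded 60 min at room temperature with membrane potential dye containing 100 uM RO 20-1724. Compound exposure was 30 min, and depolarization was read as fluorescence at 590 nm.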
USP2a inhib: inhibitors of human ubiquitin-specific protease USP2a; USP2a enzymatic assay, qHTS inhibition; Potency, µM (top dose mostly 38.3 µM), for inactives: at the top dose activity change, negative = inhibition, actives largely listed as inhibitors; actives 0.1% (n = 60,000); AID 927; further: nearly all actives have a fitted effect of over 60% in size
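Coupled readout: USP2-cleaved Ub-PLA2 (20nM final) turns over NBD C6-HPC (20uM final), Ex 460nm/Em 535nm after 2.5 h, time-zero read flagging artifacts. Enzyme (20nM final, pH 8.0 Tris) given 30 min RT with compound first; NEM defines full inhibition.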
Bst PK mod: modulators of Bacillus stearothermophilus pyruvate kinase; purified pyruvate kinase, luminescence ATP production; ribose 5-phosphate activator present at AC10; Potency, µM; actives 1.2% (n = 51,000); in the data active means potency below about 11 µM; inconclusive means mostly about 12 µM to 25 µM;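 the screen sought inhibitors and activators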;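 further: scaled between full activation by ribose 5 phosphate and full inhibition by luteolin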
HEK293 cAMP cs: parental HEK293 cAMP activation (counter-screen); parental HEK293 CNG cAMP sensor, membrane potential fluorescence; Potency, µM (series often up to 57.1 µM), inactives show at the top dose activation, actives largely listed as activators; actives 2.5% (n = 73,000); further: % of control where 0% means no effect; nearly all actives have a fitted effect of over 55% in size
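Counterscreen for endogenous-receptor signalling: CNG-channel HEK 293 cells report cAMP rise by membrane depolarization. After 60 min dye equilibration with 100 uM RO 20-1724, compounds incubated 30 min before bottom-read fluorescence at 590 nm.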
* = called active by the depositor; i = inactive; ? = inconclusive; . = no result shown; ! = a repeat was not active; [ ] = another dose, or the depositor's remark. Compounds with a hit are over-represented: about 4.1% of the library has one in this group of screens. Unless noted, the call rests on the fitted dose curve; in most records, active means well fitted curve in the direction sought with a large enough effect; inconclusive means small, poorly fitted or top-dose-only effect, or another doubt; inactive means no such curve, though single readings can be large; an effect the other way counts as inactive or inconclusive. Potency means the concentration at half of the fitted maximal effect.

SMILES | Ub-GFP proteasome | GBA activity | TSHR agonist | USP2a inhib | Bst PK mod | HEK293 cAMP cs
OCCNc1ncnc2nc[nH]c12 | -5%[9.17 µM] | . | 0%[11.4 µM] | . | . | 0%[11.4 µM]
Cc1ccc(OCC(=O)Nc2ccc3c(c2)nc(CCN2CCOCC2)n3C)cc1 | 0% | >77 | ? | -3% | . | 25µM*
O=c1cnc2cncnc2n1Cc1ccccc1 | -6% | . | 25µM* | 1% | . | 16%
C=CC1=C(C)C2=NC1=CC1=NC(=CC3=NC(=CC4=NC(=C2)C(C)=C4CCC(=O)O)C(CCC(=O)O)=C3C)C(C=C)=C1C.[Zn] | -3% | . | ? | . | . | -30%
Cc1ccc(S(=O)(=O)n2ccnc2)cc1C | -1% | . | ? | . | . | 20µM*
c1ccc(-c2nc(-n3ccnc3)nc(-n3ccnc3)n2)cc1 | 9% | >77 | 12% | ? | 0.94* | -3%
COc1cccc(-c2cncnc2NCc2cccs2)c1 | 3% | . | ? | -5% | . | ?
O=C(NC1CCCC1)C(c1ccncc1)N(Cc1cccs1)C(=O)c1csnn1 (centres undefined) | 2% | >77 | ? | 6% | >57 | ?
C=C1C[C@@]23C[C@]1(O)CC[C@@H]2[C@]12C=C[C@@H](O)[C@](C)(C(=O)O1)[C@H]2[C@H]3C(=O)O | 4%[20.5 µM] | . | 2%[25.6 µM] | -9%[17.1 µM] | . | 22%[25.6 µM]
CCCc1cc(=O)n2[nH]c(-c3cc(OC)c(OC)c(OC)c3)nc2n1 | 1% | >77 | 25µM* | 5% | >57 | 14%
CC(C)(C)COS(=O)OCC(C)(C)C | 0%[9.17 µM] | . | -7%[11.4 µM] | . | . | 21%[11.4 µM]
O=C(COc1ccccc1)Nc1nc(-c2cccs2)cs1 | -2% | >77 | ? | -7% | . | 25µM*
Clc1cc2c(c(CSC3=NCN(CC4CC4)CN3)c1)OCOC2 | -8%[9.17 µM] | . | . | . | . | 31%[11.4 µM]
COCCn1cnc2c(c1=O)c1nc3ccccc3nc1n2/N=C/c1cccc(OC)c1OC | . | i | -10% | 20% | 3.6* | -15%
c1ccc2c(c1)Cn1c-2nc2ccccc21 | . | ? | ? | 0% | ? | 16µM*
Nc1nonc1-c1nc2ccccc2n1Cc1ccc(F)cc1Cl | 8% | >77 | ? | 29% | >57 | 16µM*
CCNc1ncc2nc(-c3ccc(OC)cc3)c(=O)n(Cc3cccs3)c2n1 | -3% | . | 1% | 132% | . | 11%
O=C(NCCCCN1CCCC1)c1ccc(-n2c(=O)c(=O)[nH]c3ccccc32)cc1 | . | . | -1% | . | . | -19%
Cc1cc(N2CCOCC2)nc2ccc(NC(=O)CCC(=O)N3CCC(C)CC3)cc12 | -1% | 1.7* | 5% | 18% | . | -2%
Cc1ccc(OC[C@H](O)[C@H](C)NC(C)C)c2c1CCC2 | 14% | . | ? | 1% | . | 40µM*!
COc1cccc(-n2nnc3c(=O)n(Cc4ccc(Br)cc4)cnc32)c1 | -15% | >77 | ? | 10% | >57 | ?
O=S(=O)(Nc1ccc(Cl)cc1Cl)c1cc(Cl)ccc1Cl | . | . | . | . | . | 8%
CO[C@H]1COC(=O)[C@H](C)NC(=O)C/C=C\[C@@H](C)[C@@H](NS(=O)(=O)c2ccc(C)cc2)COC(=O)C/C=C\[C@@H]1C | . | . | -4%[11.4 µM] | . | . | -1%[11.4 µM]
O=C(C1CC1c1ccccc1)N1CCN(c2cccc(Cl)c2)CC1 (centres undefined) | -5% | >77 | ? | 7% | >57 | 32µM*
CCOCCCN(C(=O)Cn1nnc2ccccc21)C(C(=O)NCc1ccco1)c1ccncc1 (centres undefined) | -3% | >77 | 0% | 8% | >57 | -7%
SMILES | Ub-GFP proteasome | GBA activity | TSHR agonist | USP2a inhib | Bst PK mod | HEK293 cAMP cs
Cc1nc(N2CCOCC2)c2cc(-c3ccccc3)sc2n1 | -3% | . | ? | -5% | ? | 25µM*
COc1cccc(-c2nc(N3CCN(C)CC3)c3ccccc3n2)c1 | 1% | . | . | 99% | . | 9%
Cc1noc(C)c1-c1cc(NC2CCNCC2)ncn1 | -3% | . | 1% | -5% | . | 4%
OC[C@H](S)CS | 4%[9.17 µM] | . | -2%[11.4 µM] | . | . | 5%[11.4 µM]
Cc1ccnc(NC(=O)CCc2c(C)nc3ncnn3c2C)c1 | 13% | >77 | -2%[11.4 µM] | -4% | >57 | 3%
CN1CCN(c2nc(-c3ccoc3)nc3ccccc23)CC1 | -3% | . | 5µM* | 45% | . | 15%
CCCCN1CCCCC1C(=O)Nc1c(C)cc(C)cc1C (centres undefined) | -3% | >77 | ? | 3% | >57 | 20µM*
CCC(Oc1ccccc1)C(=O)Nc1nnc(C)s1 (centres undefined) | -3% | >77 | -6% | -2% | >57 | 5%
CNc1oc(-c2ccc(Cl)cc2)nc1C#N | . | . | . | . | 3.1* | .
CCNCCCNCCCCNCCCNCC | 0% | . | 3% | . | . | 0%
CCc1nnc(NC(=O)Nc2ccccc2OC)s1 | 16% | . | 6% | 5% | . | 5%
COc1ccc2c(c1)c(C(=O)CN1CCN(C(=O)c3ccco3)CC1)c(C)n2C | -2% | >77 | -3% | 13% | >57 | 1%
O=c1c2c(nc3c(-c4ccc(Cl)cc4)c[nH]n13)CCCC2 | -5% | 6.5* | -6% | 26% | 3.2* | 15%
CC(C)(C)c1ccc(S(=O)(=O)/C=C\C#N)cc1 | -7% | . | ? | 1% | . | 25µM*!
CCOC(=O)Oc1c(OC)cc(C(=O)O[C@H]2C[C@H]3CN4CCc5c([nH]c6cc(OC)ccc56)[C@@H]4C[C@H]3[C@@H](C(=O)OC)[C@@H]2OC)cc1OC | 0%[20.5 µM] | . | ? | 58%[17.1 µM] | . | -38%[25.6 µM]
CN1CCN(C(=O)c2ccc(-n3c(=O)c(=O)[nH]c4ccccc43)cc2)CC1 | . | . | 0% | . | . | -18%
O=C(NCCCN1CCOCC1)c1ccc(-n2c(=O)c(=O)[nH]c3ccccc32)cc1 | . | . | 3% | . | . | -16%
COc1ccccc1-c1nc2s/c(=C\c3cccs3)c(=O)n2n1 | 15% | 5.8* | . | 44% | . | -4%
CS(=O)(=O)Nc1cccc(-c2ccc3ncnc(N4CCNCC4)c3c2)c1 | -2% | . | 2% | 68% | . | -14%
Cc1nc(N2CCN(c3ccccc3)CC2)c2c3c(sc2n1)CCC3 | -16% | . | 16µM* | 2% | . | -3%
COc1ccc(CCn2nnnc2C(c2ccc(C)cc2)N2CCN(C)CC2)cc1OC (centres undefined) | -1% | >77 | 5% | . | >57 | 12%
N#Cc1nc(COc2ccccc2)oc1N1CCN(Cc2ccccc2)CC1 | -3% | >77 | ? | -4% | >57 | 13µM*
CCCn1c(C)nc2c(c1=O)c1nc3ccccc3nc1n2CCC1=CCCCC1 | -1% | >77 | ? | 26% | >57 | 20µM*
